Assay outcomes deposited in PubChem by Center for Chemical Genomics, University of Michigan.
Dicer inh: inhibitors of human Dicer processing of pre-microRNA; z-score at 25 µM; cat-ELCCA pre-miR-21 Dicer processing, chemiluminescence; stronger effect = higher value; 47,000 compounds, 6% hits; AID 1347074; in the data active = z-score above about 3, passing the limit was not always enough;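 note: higher signal means more uncleaved substrate so more Dicer inhibition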
Target sequence (Q9UPY3 whole entry, looked up): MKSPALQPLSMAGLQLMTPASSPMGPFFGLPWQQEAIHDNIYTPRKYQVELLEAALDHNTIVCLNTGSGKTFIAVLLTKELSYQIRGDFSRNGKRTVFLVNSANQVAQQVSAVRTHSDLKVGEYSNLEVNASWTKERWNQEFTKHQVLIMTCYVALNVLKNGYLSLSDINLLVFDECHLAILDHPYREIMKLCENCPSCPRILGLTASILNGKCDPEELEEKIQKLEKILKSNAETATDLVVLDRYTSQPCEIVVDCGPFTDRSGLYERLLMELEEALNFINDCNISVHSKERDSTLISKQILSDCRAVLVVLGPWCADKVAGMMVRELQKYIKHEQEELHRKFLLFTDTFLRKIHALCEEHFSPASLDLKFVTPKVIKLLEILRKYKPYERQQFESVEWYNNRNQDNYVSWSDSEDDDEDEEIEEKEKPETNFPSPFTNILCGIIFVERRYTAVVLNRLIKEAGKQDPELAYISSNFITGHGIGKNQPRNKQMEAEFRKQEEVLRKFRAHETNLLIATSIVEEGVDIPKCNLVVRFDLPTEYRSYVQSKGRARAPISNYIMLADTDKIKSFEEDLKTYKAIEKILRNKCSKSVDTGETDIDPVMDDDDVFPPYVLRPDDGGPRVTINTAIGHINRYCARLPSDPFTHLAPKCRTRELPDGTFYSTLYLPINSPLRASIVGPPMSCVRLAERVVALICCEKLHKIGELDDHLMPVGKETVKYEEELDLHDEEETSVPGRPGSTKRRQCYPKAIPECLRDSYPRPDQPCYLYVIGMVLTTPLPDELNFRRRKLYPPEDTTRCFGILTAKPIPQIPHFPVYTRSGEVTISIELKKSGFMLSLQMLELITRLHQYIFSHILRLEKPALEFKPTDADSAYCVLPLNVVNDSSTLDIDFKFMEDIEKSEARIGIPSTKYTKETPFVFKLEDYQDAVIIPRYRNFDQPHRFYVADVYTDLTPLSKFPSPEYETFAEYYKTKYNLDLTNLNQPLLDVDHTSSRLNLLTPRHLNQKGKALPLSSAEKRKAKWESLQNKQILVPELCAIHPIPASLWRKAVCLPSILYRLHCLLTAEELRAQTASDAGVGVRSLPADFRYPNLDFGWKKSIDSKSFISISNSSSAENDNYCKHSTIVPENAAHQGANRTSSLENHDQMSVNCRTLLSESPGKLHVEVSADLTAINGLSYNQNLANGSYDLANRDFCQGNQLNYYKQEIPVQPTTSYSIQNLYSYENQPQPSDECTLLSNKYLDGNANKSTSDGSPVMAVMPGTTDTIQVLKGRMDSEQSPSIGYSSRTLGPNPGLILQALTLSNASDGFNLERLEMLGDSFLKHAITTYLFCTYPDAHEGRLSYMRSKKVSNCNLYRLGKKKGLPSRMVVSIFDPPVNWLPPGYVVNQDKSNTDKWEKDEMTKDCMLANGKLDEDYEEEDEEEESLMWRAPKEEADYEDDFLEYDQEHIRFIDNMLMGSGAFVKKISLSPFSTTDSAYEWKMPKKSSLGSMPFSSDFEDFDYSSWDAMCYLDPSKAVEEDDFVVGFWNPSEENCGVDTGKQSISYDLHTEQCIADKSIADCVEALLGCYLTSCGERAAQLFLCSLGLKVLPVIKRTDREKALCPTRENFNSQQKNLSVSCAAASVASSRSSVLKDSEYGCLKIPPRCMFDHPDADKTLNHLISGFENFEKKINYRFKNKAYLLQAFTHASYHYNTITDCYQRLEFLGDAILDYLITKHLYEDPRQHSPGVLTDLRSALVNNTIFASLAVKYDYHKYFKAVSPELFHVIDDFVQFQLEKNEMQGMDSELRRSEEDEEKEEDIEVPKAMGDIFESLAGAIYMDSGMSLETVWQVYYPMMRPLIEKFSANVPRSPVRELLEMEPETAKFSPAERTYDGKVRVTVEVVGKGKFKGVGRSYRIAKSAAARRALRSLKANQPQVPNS
A number is an active result; – = inactive. Only a selection was taken, and hits are over-represented in it overall.

SMILES	Dicer inh
Cc1cc(C)c(C(=O)O)c(CC(C)(C)C(=O)O)c1	–
Cc1ccc(OCC(O)CN2C(=O)NC(C)(C)C2=O)cc1C (stereo unspecified)	–
c1ccc(-c2cc3ccccn3c2)cc1	–
COc1ccc(/C(O)=C2\C(=O)C(=O)N(Cc3cccnc3)C2c2ccc(O)c(OC)c2)cc1 (stereo unspecified)	–
COC(=O)c1cc(=O)n(-c2cc(C(F)(F)F)cc(C(F)(F)F)c2)[nH]1	–
Cc1nc2ccc(C(F)(F)F)cc2nc1C	3.54
CN(CCc1ccccn1)Cc1ccc(F)cc1	–
CC(C)(C)NC(=O)c1cnn2c1NC(c1ccc(F)cc1)CC2C(F)(F)F (stereo unspecified)	–
c1cncc(C2=NN3C(C2)c2ccccc2OC3c2cccs2)c1 (stereo unspecified)	–
O=C(O)COCC(=O)NC1Cc2ccccc2C1	–
COc1cc(C2C(C(=O)OCC3CCCO3)=C(C)NC3=C2C(=O)CC(c2cccs2)C3)ccc1O (stereo unspecified)	–
CCN(CC(O)Cn1c2ccccc2c2ccccc21)S(=O)(=O)c1ccc(C)cc1 (stereo unspecified)	–
COC(=O)CSc1cc(C)nc(N)n1	–
NC(=NC(=O)CCn1c(=O)oc2ccccc21)c1ccc(Cl)cc1	–
CN(C)S(=O)(=O)c1ccc(C(=O)Nc2nnc(-c3ccc(Br)cc3)s2)cc1	3.16
COc1ccc(-c2c(C#N)sc(C(=O)NC3(O)C(=O)c4ccccc4C3=O)c2-c2ccc(OC)cc2)cc1	–
NS(=O)(=O)c1ccc(CCNCc2cccs2)cc1	3.06
COC(=O)C1=C(N)Oc2cc(N(C)C)ccc2C1c1ccccc1OC (stereo unspecified)	3.17
O=C(Nc1cccc2cccnc12)C(Cl)(Cl)Cl	–
Nc1c(C(=O)c2ccc(Oc3ccccc3)cc2)oc2ccccc12	3.8
O=C1c2oc3ccccc3c(=O)c2C(c2ccc(O)cc2)N1Cc1ccccc1 (stereo unspecified)	–
Cc1ccc2nc(C3CCCCC3)cc(C(=O)O)c2c1	–
O=C(CSc1n[nH]c(-c2ccncc2)n1)c1c[nH]c2ccccc12	–
COc1ccc(/C(O)=C2\C(=O)C(=O)N(CCN(C)C)C2c2ccccc2F)cc1 (stereo unspecified)	3.35
Nc1ccc(CCc2nc3cc(N)ccc3o2)cc1	3.87
SMILES	Dicer inh
COc1ccc(OC2C(=O)N(Cc3ccc4c(c3)OCO4)C2c2ccc3c(c2)OCO3)cc1 (stereo unspecified)	–
Cn1c(SCc2ccc(Cl)cc2)nnc1-c1ccc(OCC(F)(F)F)nc1	–
O=C(COc1cc(Cl)c(Cl)cc1Cl)Nc1cccc(C(F)(F)F)c1	–
O=C(NCc1ccc(S(=O)(=O)Nc2ccc3c(c2)OCCO3)s1)c1ccc(Cl)cc1	–
CN(C)c1ccc(C2C(C#N)=C3N=C(N)c4ccccc4N3C3=C2C(=O)CC(C)(C)C3)cc1 (stereo unspecified)	6.9
O=C(NCc1ccncc1)c1cc2n(n1)C(C(F)(F)F)CC(c1ccco1)N2 (stereo unspecified)	–
COc1cc(C2C(C(=O)OCC3CCCO3)=C(C)NC3=C2C(=O)CCC3)ccc1OCCO (stereo unspecified)	–
C=C1SC(=Nc2ccccc2Cl)N(C(=O)c2cc(OC)c(OC)c(OC)c2)C1(C)C	–
CC1CC(=O)Nc2ccccc2N1C(=O)Nc1ccccc1OC(F)(F)F (stereo unspecified)	–
COc1ccc(OC)c(C2C(C#N)=C3N=C(N)c4ccccc4N3C3=C2C(=O)CC(C)(C)C3)c1 (stereo unspecified)	4.8
Nc1nc2c(c(=O)[nH]1)C(c1ccccc1Br)CC(=O)N2 (stereo unspecified)	–
O=C(CSc1n[nH]c(-c2ccco2)n1)c1ccc(O)cc1O	10
O=C1CC(c2cccc(Cl)c2)Cc2nc(N3CCN(Cc4ccc5c(c4)OCO5)CC3)ncc21 (stereo unspecified)	–
CCn1c(C)[n+](CC(O)COc2ccc(F)cc2)c2ccccc21 (stereo unspecified)	–
COCCOC(=O)C1=C(C)N=C2SCCC(=O)N2C1c1cccc(F)c1 (stereo unspecified)	–
Cc1nn2c3c(cnc2c1-c1ccccc1)C(=O)CC(c1ccc(Cl)cc1)C3 (stereo unspecified)	–
Cc1cc(OS(=O)(=O)c2cccc(S(=O)(=O)Oc3ccc(Cl)c(C)c3)c2)ccc1Cl	–
O=C(COc1ccc(Cl)cc1)CC(=O)c1ccc(Cl)cc1	–
O=C1C2C(c3ccccc3)OC3(C(=O)c4ccccc4C3=O)C2C(=O)N1c1ccccc1 (stereo unspecified)	–
COCCCNC(=S)N/N=C/c1ccc(O)cc1O	–
CCOc1ccc2[nH]ccc(=O)c2c1	–
Cc1cccc(C)c1OCCCc1c(C)n[nH]c1C	–
CCCCOC(=O)c1cc([N+](=O)[O-])cc2c1-c1ccc([N+](=O)[O-])cc1C2=O	–
Cc1sc(NC2=NS(=O)(=O)c3ccccc32)nc1-c1ccc(Cl)cc1	3.58
Cc1cc(C(=O)C(F)(F)F)c(C)n1-c1ccccc1	–
Cc1ccc(C(Nc2cccc(C)n2)c2ccc3cccnc3c2O)cc1 (stereo unspecified)	16.9
